In all, about 5,500 compounds went through this assay and about 2,000 (36%) were called active. About 18% were inconclusive and are not listed. No stated cut-off is given here; in the data, active means normalized growth mostly below about 0.91 (no sharp cut-off); inconclusive means no clear call, values can overlap the other calls; inactive means mostly above about 0.92. The list shows a part of the results.
Test: chemical genetic growth profiling, strain panel (AID 1159580);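 further: tested at 20 µM; growth read once vehicle control cultures reached saturation at 30 °C; 1 = growth at the plate median or of vehicle wells; lower values mean less growth of the strain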
Settings: growth OD

Measured: normalized growth

CC(C)CC(NC(=O)OCC1c2ccccc2-c2ccccc21)C(=O)O (stereo unspecified)
inactive: S. cerevisiae deletion strains, locus YAL013W, strain DEP1, hits give low values 1.01 | S. cerevisiae deletion strains, locus YBR021W, strain FUR4, hits give low values 0.994 | S. cerevisiae deletion strains, locus YBR229C, strain ROT2, hits give low values 0.997 | S. cerevisiae deletion strains, locus YCL029C, strain bik1, hits give low values 1.03 | S. cerevisiae deletion strains, locus YDL035C, strain GPR1, hits give low values 0.998 | S. cerevisiae deletion strains, locus YDL074C, strain BRE1, hits give low values 1 | S. cerevisiae deletion strains, locus YDL101C, strain DUN1, hits give low values 1.02 | S. cerevisiae deletion strains, locus YDL134C, strain PPH21, hits give low values 0.986 | S. cerevisiae deletion strains, locus YDL185W, strain tfp1, hits give low values 0.998 | S. cerevisiae deletion strains, locus YDL192W, strain arf1, hits give low values 1.01 | S. cerevisiae deletion strains, locus YDR101C, strain arx1, hits give low values 1.01 | S. cerevisiae deletion strains, locus YDR150W, strain NUM1, hits give low values 0.995 | S. cerevisiae deletion strains, locus YDR162C, strain NBP2, hits give low values 1.01 | S. cerevisiae deletion strains, locus YDR318W, strain mcm21, hits give low values 1.02 | S. cerevisiae deletion strains, locus YDR388W, hits give low values 1.01 | S. cerevisiae deletion strains, locus YDR502C, strain sam2, hits give low values 1.02 | S. cerevisiae deletion strains, locus YEL061C, strain CIN8, hits give low values 0.997 | S. cerevisiae deletion strains, locus YER110C, hits give low values 1.02 | S. cerevisiae deletion strains, locus YER155C, strain BEM2, hits give low values 1 | S. cerevisiae deletion strains, locus YER167W, strain BCK2, hits give low values 0.995 | S. cerevisiae deletion strains, locus YGL078C, strain dbp3, hits give low values 1 | S. cerevisiae deletion strains, locus YGL086W, strain mad1, hits give low values 0.981 | S. cerevisiae deletion strains, locus YGL248W, strain PDE1, hits give low values 1 | S. cerevisiae deletion strains, locus YGR078C, strain PAC10, hits give low values 1.02 | S. cerevisiae deletion strains, locus YGR135W, strain pre9, hits give low values 1.02 | S. cerevisiae deletion strains, locus YGR229C, strain SMI1, hits give low values 0.982 | S. cerevisiae deletion strains, locus YGR252W, strain gcn5, hits give low values 0.916 | S. cerevisiae deletion strains, locus YHR030C, strain SLT2, hits give low values 1.01 | S. cerevisiae deletion strains, locus YHR079C, strain IRE1 (second series), hits give low values 1.01 | S. cerevisiae deletion strains, locus YHR094C, strain hxt1, hits give low values 0.997 | S. cerevisiae deletion strains, locus YHR129C, strain ARP1, hits give low values 1.01 | S. cerevisiae deletion strains, locus YHR200W, strain rpn10, hits give low values 1.01 | S. cerevisiae deletion strains, locus YIL066C, strain RNR3, hits give low values 1.02 | S. cerevisiae deletion strains, locus YIL073C, strain SPO22, hits give low values 1.03 | S. cerevisiae deletion strains, locus YIL125W, strain kgd1, hits give low values 0.992 | S. cerevisiae deletion strains, locus YIR030C, strain dcg1, hits give low values 1 | S. cerevisiae deletion strains, locus YJL095W, strain BCK1, hits give low values 1.07 | S. cerevisiae deletion strains, locus YJL134W, strain LCB3, hits give low values 1 | S. cerevisiae deletion strains, locus YJL168C, strain set2, hits give low values 1.01 | S. cerevisiae deletion strains, locus YJL187C, strain SWE1 (second series), hits give low values 1.02 | S. cerevisiae deletion strains, locus YJR043C, strain POL32, hits give low values 1.02 | S. cerevisiae deletion strains, locus YJR075W, strain HOC1, hits give low values 0.997 | S. cerevisiae deletion strains, locus YKL009W, strain mrt4, hits give low values 0.969 | S. cerevisiae deletion strains, locus YKL068W, hits give low values 0.997 | S. cerevisiae deletion strains, locus YKL085W, strain MDH1 (second series), hits give low values 1 | S. cerevisiae deletion strains, locus YKL085W, strain MDH1, hits give low values 1 | S. cerevisiae deletion strains, locus YKL190W, strain CNB1, hits give low values 0.985 | S. cerevisiae deletion strains, locus YKR001C, strain vps1, hits give low values 1.06 | S. cerevisiae deletion strains, locus YLR039C, strain RIC1, hits give low values 1.05 | S. cerevisiae deletion strains, locus YLR058C, strain SHM2, hits give low values 0.997 | S. cerevisiae deletion strains, locus YLR102C, strain apc9, hits give low values 1.01 | S. cerevisiae deletion strains, locus YLR262C, strain YPT6, hits give low values 1.11 | S. cerevisiae deletion strains, locus YLR268W, strain sec22, hits give low values 1.06 | S. cerevisiae deletion strains, locus YLR330W, strain CHS5, hits give low values 0.984 | S. cerevisiae deletion strains, locus YLR342W, strain FKS1 (second series), hits give low values 0.985 | S. cerevisiae deletion strains, locus YLR371W, strain rom2, hits give low values 1.01 | S. cerevisiae deletion strains, locus YLR418C, strain cdc73, hits give low values 1 | S. cerevisiae deletion strains, locus YML016C, strain PPZ1, hits give low values 0.995 | S. cerevisiae deletion strains, locus YML032C, strain rad52, hits give low values 1.01 | S. cerevisiae deletion strains, locus YML124C, strain tub3, hits give low values 1 | S. cerevisiae deletion strains, locus YMR078C, strain ctf18, hits give low values 1.01 | S. cerevisiae deletion strains, locus YMR223W, strain ubp8, hits give low values 0.982 | S. cerevisiae deletion strains, locus YMR263W, strain SAP30, hits give low values 1.01 | S. cerevisiae deletion strains, locus YMR307W, strain GAS1, hits give low values 0.985 | S. cerevisiae deletion strains, locus YNL067W, strain RPL9B, hits give low values 1.03 | S. cerevisiae deletion strains, locus YNL128W, strain TEP1, hits give low values 1.02 | S. cerevisiae deletion strains, locus YNL153C, strain GIM3, hits give low values 1.02 | S. cerevisiae deletion strains, locus YNL233W, strain BNI4, hits give low values 1.01 | S. cerevisiae deletion strains, locus YNL250W, strain rad50, hits give low values 0.996 | S. cerevisiae deletion strains, locus YNL271C, strain bni1, hits give low values 1 | S. cerevisiae deletion strains, locus YNL298W, strain CLA4, hits give low values 0.994 | S. cerevisiae deletion strains, locus YNL307C, strain MCK1, hits give low values 1.02 | S. cerevisiae deletion strains, locus YNL322C, strain KRE1, hits give low values 1 | S. cerevisiae deletion strains, locus YNR052C, strain pop2, hits give low values 1.01 | S. cerevisiae deletion strains, locus YOL006C, strain TOP1, hits give low values 1.1 | S. cerevisiae deletion strains, locus YOL012C, strain htz1 1.27 | S. cerevisiae deletion strains, locus YOL147C, strain pex11, hits give low values 1.01 | S. cerevisiae deletion strains, locus YOR061W, strain CKA2, hits give low values 0.991 | S. cerevisiae deletion strains, locus YOR069W, strain VPS5, hits give low values 1 | S. cerevisiae deletion strains, locus YOR136W, strain idh2, hits give low values 0.99 | S. cerevisiae deletion strains, locus YOR144C, strain elg1, hits give low values 1 | S. cerevisiae deletion strains, locus YOR184W, strain ser1, hits give low values 1.05 | S. cerevisiae deletion strains, locus YOR316C, strain cot1, hits give low values 1.01 | S. cerevisiae deletion strains, locus YPL055C, strain LGE1, hits give low values 0.963 | S. cerevisiae deletion strains, locus YPL241C, strain CIN2, hits give low values 0.993 | S. cerevisiae deletion strains, locus YPR119W, strain clb2, hits give low values 1 | S. cerevisiae deletion strains, locus YPR141C, strain kar3, hits give low values 0.999 | S. cerevisiae deletion strains, locus YPR163C, strain tif3, hits give low values 1.02 | S. cerevisiae deletion strains, locus YPR167C, strain met16, hits give low values 1.01 | S. cerevisiae deletion strains, strain wtn01, hits give low values 1.04 | S. cerevisiae strains, strain wild type, hits give low values 1

— PubChem BioAssay AID1159580 (chemical genetic matrix, 2015)
